Measurements from the supplement of paper PMC8728848.
Only a selection was taken, and the strongest signals are over-represented in it overall.

Columns and labels:
Assay in all cases: glycan array binding signal (z-score within array); higher = stronger binding
Conditions in all cases: glycan notation: IUPAC condensed, linker removed
[1] = target: Fuc(a1-2)Gal(b1-3)GalNAc(b1-4)[Neu5Ac(a2-3)]Gal(b1-4)Glc
Method in brief: (§1)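 From the Consortium for Functional Glycomics database, 3228 arrays were curated, keeping only those whose protein sequence was available. Binding is given as a within-array Z-score averaged across arrays sharing a protein sequence and across linkers. Negative Z-scores can be read as non-binding.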

[2] = target: Fuc(a1-2)Gal(b1-3)GlcNAc6S
Method in brief: as §1

[3] = target: Fuc(a1-2)Gal(b1-3)[Fuc(a1-4)]GlcNAc(b1-2)Man(a1-3)[Fuc(a1-2)Gal(b1-3)[Fuc(a1-4)]GlcNAc(b1-2)Man(a1-3)]Man(b1-4)GlcNAc(b1-4)GlcNAc
Method in brief: as §1

Fuc(a1-2)Gal(b1-4)Glc6S = target: Fuc(a1-2)Gal(b1-4)Glc6S
Method in brief: as §1

[4] = target: Fuc(a1-2)Gal(b1-4)GlcNAc(b1-2)[Fuc(a1-2)Gal(b1-4)GlcNAc(b1-4)]Man(a1-3)[Fuc(a1-2)Gal(b1-4)GlcNAc(b1-2)Man(a1-6)]Man(b1-4)GlcNAc(b1-4)GlcNAc
Method in brief: as §1

Fuc(a1-2)GlcNAc = target: Fuc(a1-2)GlcNAc
Method in brief: as §1

[5] = target: Fuc(a1-2)[Gal(a1-3)]Gal(b1-3)GalNAc(b1-3)Gal(a1-4)Gal(b1-4)Glc
Method in brief: as §1

[6] = target: Fuc(a1-2)[Gal(a1-3)]Gal(b1-3)GlcNAc(b1-3)GalNAc
Method in brief: as §1

[7] = target: Fuc(a1-2)[Gal(a1-3)]Gal(b1-4)[Fuc(a1-3)]GlcNAc
Method in brief: as §1

[8] = target: Fuc(a1-2)[GalNAc(a1-3)]Gal(b1-4)[Fuc(a1-3)]GlcNAc(b1-3)GalNAc
Method in brief: as §1

[9] = target: Fuc(a1-2)[GalNAc(a1-4)]Gal(b1-4)GlcNAc
Method in brief: as §1

[10] = target: Fuc(a1-3)[Gal(b1-4)]GlcNAc(b1-3)Gal(b1-3)[Fuc(a1-4)]GlcNAc
Method in brief: as §1

[11] = target: Fuc(a1-3)[GalNAc(b1-4)]GlcNAc
Method in brief: as §1

Gal(a1-3)Gal(b1-3)Glc = target: Gal(a1-3)Gal(b1-3)Glc
Method in brief: as §1

[12] = target: Gal(a1-3)Gal(b1-4)GlcNAc(b1-2)Man(a1-3)[Gal(a1-3)Gal(b1-4)GlcNAc(b1-2)Man(a1-6)]Man(b1-4)GlcNAc(b1-4)GlcNAc
Method in brief: as §1

Gal(a1-3)GlcNAc = target: Gal(a1-3)GlcNAc
Method in brief: as §1

[13] = target: Gal(b1-3)GalNAc(a1-3)[Fuc(a1-2)]Gal(b1-4)Glc
Method in brief: as §1

[14] = target: Gal(b1-3)GalNAc(a1-3)[Fuc(a1-2)]Gal(b1-4)GlcNAc
Method in brief: as §1

[15] = target: Gal(b1-3)GlcNAc(a1-6)Gal(b1-4)GlcNAc
Method in brief: as §1

[16] = target: Gal(b1-3)GlcNAc(b1-3)Gal(b1-4)GlcNAc
Method in brief: as §1

[17] = target: Gal(b1-3)[Neu5Ac(a2-6)]GlcNAc(b1-4)Gal(b1-4)Glc
Method in brief: as §1

Gal(b1-4)GlcNAc = target: Gal(b1-4)GlcNAc
Method in brief: as §1

[18] = target: Gal(b1-4)GlcNAc(b1-2)[Gal(b1-4)GlcNAc(b1-4)]Man(a1-3)[Gal(b1-4)GlcNAc(b1-2)[Gal(b1-4)GlcNAc(b1-6)]Man(a1-6)]Man(b1-4)GlcNAc(b1-4)GlcNAc
Method in brief: as §1

[19] = target: Gal(b1-4)GlcNAc(b1-2)[Gal(b1-4)GlcNAc(b1-6)]Man(a1-6)[Gal(b1-4)GlcNAc(b1-2)Man(a1-3)]Man(b1-4)GlcNAc(b1-4)[Fuc(a1-6)]GlcNAc
Method in brief: as §1

[20] = target: Gal(b1-4)GlcNAc(b1-2)[Gal(b1-4)GlcNAc(b1-6)]Man(a1-6)[GlcNAc(b1-4)][Gal(b1-4)GlcNAc(b1-2)Man(a1-3)]Man(b1-4)GlcNAc(b1-4)GlcNAc
Method in brief: as §1

[21] = target: Gal3S(b1-4)[Fuc(a1-3)]Glc6S
Method in brief: as §1

[22] = target: GalNAc(b1-3)Gal(a1-4)Gal(b1-4)GlcNAc(b1-3)Gal(b1-4)Glc
Method in brief: as §1

[23] = target: GalNAc3S(b1-4)[Fuc(a1-3)]GlcNAc
Method in brief: as §1

GalNAc4S6S(b1-4)GlcNAc = target: GalNAc4S6S(b1-4)GlcNAc
Method in brief: as §1

[24] = target: Glc(a1-6)Glc(a1-6)Glc(a1-6)Glc
Method in brief: as §1

[25] = target: GlcNAc(a1-4)Gal(b1-4)GlcNAc(b1-3)Gal(b1-4)[Fuc(a1-3)]GlcNAc(b1-3)Gal(b1-4)[Fuc(a1-3)]GlcNAc
Method in brief: as §1

[26] = target: GlcNAc(b1-3)Gal(b1-4)GlcNAc(b1-2)[GlcNAc(b1-3)Gal(b1-4)GlcNAc(b1-6)]Man(a1-6)[GlcNAc(b1-3)Gal(b1-4)GlcNAc(b1-2)Man(a1-3)]Man(b1-4)GlcNAc(b1-4)GlcNAc
Method in brief: as §1

[27] = target: GlcNAc(b1-3)Gal(b1-4)GlcNAc(b1-3)Gal(b1-4)GlcNAc(b1-3)Gal(b1-4)GlcNAc(b1-3)Gal(b1-4)GlcNAc(b1-2)[GlcNAc(b1-3)Gal(b1-4)GlcNAc(b1-3)Gal(b1-4)GlcNAc(b1-3)Gal(b1-4)GlcNAc(b1-3)Gal(b1-4)GlcNAc(b1-6)]Man(a1-6)[GlcNAc(b1-3)Gal(b1-4)GlcNAc(b1-3)Gal(b1-4)GlcNAc(b1-3)Gal(b1-4)GlcNAc(b1-3)Gal(b1-4)GlcNAc(b1-2)Man(a1-3)]Man(b1-4)GlcNAc(b1-4)[Fuc(a1-6)]GlcNAc
Method in brief: as §1

[28] = target: GlcNAc(b1-3)[GlcNAc(b1-6)]Gal(b1-4)GlcNAc
Method in brief: as §1

[29] = target: GlcNAc(b1-3)[GlcNAc(b1-6)]GlcNAc
Method in brief: as §1

[30] = target: GlcNAc(b1-4)Gal(b1-4)GlcNAc
Method in brief: as §1

[31] = target: Man(a1-2)Man(a1-3)[Man(a1-2)Man(a1-6)]Man(a1-6)[Man(a1-2)Man(a1-2)Man(a1-3)]Man(b1-4)GlcNAc(b1-4)GlcNAc
Method in brief: as §1

[32] = target: Man(a1-2)Man(a1-3)[Man(a1-3)[Man(a1-6)]Man(a1-6)]Man(b1-4)GlcNAc(b1-4)GlcNAc
Method in brief: as §1

[33] = target: Man(a1-2)Man(a1-3)[Man(a1-6)]Man(a1-6)[Man(a1-2)Man(a1-3)]Man(b1-4)GlcNAc(b1-4)GlcNAc
Method in brief: as §1

[34] = target: Man(a1-3)[Man(a1-6)]Man(a1-6)[Man(a1-3)]Man(b1-4)GlcNAc(b1-4)GlcNAc
Method in brief: as §1

[35] = target: Neu5Ac(a2-3)Gal(b1-4)GlcNAc(b1-3)Gal(b1-4)GlcNAc(b1-3)Gal(b1-4)GlcNAc(b1-2)Man(a1-3)[Neu5Ac(a2-3)Gal(b1-4)GlcNAc(b1-3)Gal(b1-4)GlcNAc(b1-3)Gal(b1-4)GlcNAc(b1-2)Man(a1-6)]GalNAc
Method in brief: as §1

[36] = target: Neu5Ac(a2-3)Gal(b1-4)GlcNAc(b1-6)[Neu5Ac(a2-3)Gal(b1-3)]GalNAc
Method in brief: as §1

[37] = target: Neu5Ac(a2-3)Gal(b1-4)[Fuc(a1-3)]GlcNAc
Method in brief: as §1

[38] = target: Neu5Ac(a2-3)Gal(b1-4)[Fuc(a1-3)]GlcNAc(b1-3)GalNAc
Method in brief: as §1

[39] = target: Neu5Ac(a2-3)Gal6S(b1-4)[Fuc(a1-3)]GlcNAc
Method in brief: as §1

Neu5Ac(a2-6)Gal = target: Neu5Ac(a2-6)Gal
Method in brief: as §1

[40] = target: Neu5Ac(a2-6)Gal(b1-4)GlcNAc(b1-2)Man(a1-6)Man(b1-4)GlcNAc(b1-4)GlcNAc
Method in brief: as §1

[41] = target: Neu5Ac(a2-6)Gal(b1-4)GlcNAc(b1-2)Man(a1-6)[Gal(b1-4)GlcNAc(b1-2)Man(a1-3)]Man(b1-4)GlcNAc(b1-4)GlcNAc
Method in brief: as §1

[42] = target: Neu5Ac(a2-6)Gal(b1-4)GlcNAc(b1-2)Man(a1-6)[GlcNAc(b1-2)Man(a1-3)]Man(b1-4)GlcNAc(b1-4)GlcNAc
Method in brief: as §1

[43] = target: Neu5Ac(a2-6)Gal(b1-4)GlcNAc(b1-6)GalNAc
Method in brief: as §1

[44] = target: Neu5Ac(a2-6)Gal(b1-4)GlcNAc(b1-6)[Gal(b1-3)]GalNAc
Method in brief: as §1

Neu5Ac(a2-8)Neu5Ac = target: Neu5Ac(a2-8)Neu5Ac
Method in brief: as §1

[45] = target: Neu5Gc(a2-3)Gal(b1-3)GlcNAc
Method in brief: as §1

B1: XL-35 (Xenopus laevis) (protein)
chain: MLVHILLLLVTGGLSQSCDPVVIVASKNMVKQLDCDKFRNCKEIKDSNEEAQDGIYTLTSPDGISYQTFCDMTTNGGGWTLVASVHENNMAGKCTIGDRWSSQQGNRADYPEGDGNWANYNTFGSAGGATSDDYKNPGYYDIEAYNLGVWHVPNKTPLSVWRNSSLQRYRTTDGILFKHGGNLFSLYRIYPVKYGIGSCSKDSGPTVPVVYDLGSANLTASFYSPGFRSQFTPGYIQFRPINTEKAALALCPGMKMESCNVEHVCIGGGGYFPEADPRQCGDFAAYDFNGYGTKKFNSAGIEITEAAVLLFYL
- glycan array binding signal (z-score) [1]: -0.108
- glycan array binding signal (z-score) [2]: -0.184
- glycan array binding signal (z-score) [3]: -0.215
- glycan array binding signal (z-score) (Fuc(a1-2)Gal(b1-4)Glc6S): 0.014
- glycan array binding signal (z-score) [4]: 0.358
- glycan array binding signal (z-score) (Fuc(a1-2)GlcNAc): -0.021
- glycan array binding signal (z-score) [5]: -0.322
- glycan array binding signal (z-score) [6]: -0.477
- glycan array binding signal (z-score) [7]: -0.202
- glycan array binding signal (z-score) [8]: 20.3
- glycan array binding signal (z-score) [9]: -0.131
- glycan array binding signal (z-score) [10]: -0.053
- glycan array binding signal (z-score) [11]: 6.12
- glycan array binding signal (z-score) (Gal(a1-3)Gal(b1-3)Glc): 2.36
- glycan array binding signal (z-score) [12]: 0.152
- glycan array binding signal (z-score) (Gal(a1-3)GlcNAc): 15.9
- glycan array binding signal (z-score) [13]: -0.227
- glycan array binding signal (z-score) [14]: -0.337
- glycan array binding signal (z-score) [15]: -0.171
- glycan array binding signal (z-score) [16]: -0.474
- glycan array binding signal (z-score) [17]: 0.794
- glycan array binding signal (z-score) (Gal(b1-4)GlcNAc): -0.066
- glycan array binding signal (z-score) [18]: 0.777
- glycan array binding signal (z-score) [19]: 0.078
- glycan array binding signal (z-score) [20]: -0.452
- glycan array binding signal (z-score) [21]: 0.818
- glycan array binding signal (z-score) [22]: -0.027
- glycan array binding signal (z-score) [23]: -0.078
- glycan array binding signal (z-score) (GalNAc4S6S(b1-4)GlcNAc): 0.078
- glycan array binding signal (z-score) [24]: 0.158
- glycan array binding signal (z-score) [25]: 1.05
- glycan array binding signal (z-score) [26]: 0.95
- glycan array binding signal (z-score) [27]: 0.094
- glycan array binding signal (z-score) [28]: -0.01
- glycan array binding signal (z-score) [29]: -0.058
- glycan array binding signal (z-score) [30]: 4.54
- glycan array binding signal (z-score) [31]: -0.156
- glycan array binding signal (z-score) [32]: -0.086
- glycan array binding signal (z-score) [33]: -0.092
- glycan array binding signal (z-score) [34]: 0.065
- glycan array binding signal (z-score) [35]: 0.335
- glycan array binding signal (z-score) [36]: -0.518
- glycan array binding signal (z-score) [37]: -0.21
- glycan array binding signal (z-score) [38]: 0.775
- glycan array binding signal (z-score) [39]: -0.241
- glycan array binding signal (z-score) (Neu5Ac(a2-6)Gal): -0.04
- glycan array binding signal (z-score) [40]: -0.2
- glycan array binding signal (z-score) [41]: -0.115
- glycan array binding signal (z-score) [42]: 0.009
- glycan array binding signal (z-score) [43]: -0.112
- glycan array binding signal (z-score) [44]: 0.356
- glycan array binding signal (z-score) (Neu5Ac(a2-8)Neu5Ac): -0.216
- glycan array binding signal (z-score) [45]: -0.235
